For 19 molecules, growth inhibition, inhibition and outcome results are on record in PubChem BioAssay.

Several values for one entry are separate records, joined by “and”; a condition that tells them apart may be missing. Equal values may be shown once. For some assays here: Entries with a potency or affinity are not part of this list. Some compounds were tested as several samples or in several runs, with calls that do not always agree. Activity calls are given as the source filed them. Unless noted, no rule for the calls is given here.

Experiment [1] is described as follows: antimalarial activity against Dd2 strain (AID 2302;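 active = growth inhibition above 50% at the single 2 µM test dose, taken to imply half-maximal potency below 2 µM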;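 also: 0% = DMSO untreated growth and 100% = chloroquine plus artemisinin killed control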). The conditions noted are these: P. falciparum Dd2 in RBCs, LDH growth readout, 72 h; at 2 µM; stronger effect = higher value.
Experiment [2] is described as follows: human hepatoma cell viability loss – ATP luminescence, cytotoxicity control for P. falciparum antimalarial project, primary screen (AID 2303;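 active = inhibition above 50%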;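 also: 0% = DMSO wells and 100% = digitonin-killed cells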). The conditions noted are these: HepG2 viability, 24-48 h, at 10 µM, stronger effect = higher value.
The target of experiment [3] is L-lactate dehydrogenase (Plasmodium falciparum (isolate CDC / Honduras)) (UniProt Q27743). The experiment can be described thus: PfLDH activity inhibition – cell lysate, 3D7 strain, counter-screen for P. falciparum growth inhibition project (AID 2304).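 Also: 0% = vehicle and 100% = reference inhibitor.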 The conditions noted are these: P. falciparum 3D7 crude extract, LDH APAD/NBT absorbance; at 2 µM; stronger effect = higher value.

The nature of experiment [4]: inhibition of 3D7 malaria parasite growth – strain 3D7 (AID 2306).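 Also: 0% = DMSO wells and 100% = chloroquine plus artemisinin control wells.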 The settings on record: P. falciparum 3D7 erythrocytic growth, LDH absorbance, 72 h; at 2 µM; stronger effect = higher value.
Experiment [5] has as its target Calcium-dependent protein kinase 1 (Plasmodium falciparum (isolate 3D7)) (UniProt P62344). The experiment can be described thus: PfCDPK1 kinase inhibitors, biochemical, TCAMS library (AID 1159585; cut-off not given, nearly all actives have IC50 up to about 0.98 µM;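 also: inhibitors leave more ATP so luminescence rises with inhibition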). The settings on record: recombinant PfCDPK1, Kinase-Glo ATP depletion luminescence. (In general: Kinase-Glo reads ATP consumption through a luciferase reaction.)
Experiment [6] concerns the target Plasmodium falciparum protein kinase 6 (PK6, PF3D7_1337100) (UniProt Q8IDW1). The experiment can be described thus: PfPK6 kinase inhibitors, biochemical, TCAMS library (AID 1159586). The conditions noted are these: recombinant PfPK6, Kinase-Glo ATP depletion luminescence.
Experiment [7] concerns the target Protein kinase 7 (PK7), Plasmodium falciparum 3D7 (PF3D7_0213400) (UniProt Q7YTF7). The experiment can be described thus: inhibition of Plasmodium PK7 catalytic activity – biochemical, TCAMS antimalarial set, Kinase-Glo luminescence (AID 1159587). The settings on record: recombinant PfPK7, Kinase-Glo ATP depletion luminescence.
The target of experiment [8] is Calcium-dependent protein kinase 4 (Plasmodium falciparum (isolate 3D7)) (UniProt Q8IBS5). The experiment can be described thus: PfCDPK4 kinase inhibitors, biochemical, TCAMS library (AID 1159588; cut-off not given, nearly all actives have IC50 up to about 0.91 µM). The settings on record: recombinant PfCDPK4, Kinase-Glo ATP depletion luminescence.
Chain of Calcium-dependent protein kinase 4 (Plasmodium falciparum (isolate 3D7)) (Q8IBS5 whole entry, looked up): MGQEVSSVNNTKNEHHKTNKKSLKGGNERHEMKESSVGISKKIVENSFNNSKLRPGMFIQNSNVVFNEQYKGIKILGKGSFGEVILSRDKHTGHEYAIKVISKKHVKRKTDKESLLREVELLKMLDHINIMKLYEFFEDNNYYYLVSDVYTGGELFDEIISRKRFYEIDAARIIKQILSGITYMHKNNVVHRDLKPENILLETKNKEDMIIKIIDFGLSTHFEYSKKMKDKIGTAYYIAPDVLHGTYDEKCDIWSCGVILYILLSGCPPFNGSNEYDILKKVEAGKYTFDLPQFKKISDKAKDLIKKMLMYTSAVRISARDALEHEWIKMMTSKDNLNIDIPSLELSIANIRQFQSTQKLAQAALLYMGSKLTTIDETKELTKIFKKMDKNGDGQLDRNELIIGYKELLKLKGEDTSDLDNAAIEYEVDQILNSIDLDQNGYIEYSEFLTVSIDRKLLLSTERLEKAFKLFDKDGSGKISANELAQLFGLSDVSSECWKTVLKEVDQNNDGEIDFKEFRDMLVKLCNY

Chain of Protein kinase 7 (PK7), Plasmodium falciparum 3D7 (PF3D7_0213400) (Q7YTF7 1-343): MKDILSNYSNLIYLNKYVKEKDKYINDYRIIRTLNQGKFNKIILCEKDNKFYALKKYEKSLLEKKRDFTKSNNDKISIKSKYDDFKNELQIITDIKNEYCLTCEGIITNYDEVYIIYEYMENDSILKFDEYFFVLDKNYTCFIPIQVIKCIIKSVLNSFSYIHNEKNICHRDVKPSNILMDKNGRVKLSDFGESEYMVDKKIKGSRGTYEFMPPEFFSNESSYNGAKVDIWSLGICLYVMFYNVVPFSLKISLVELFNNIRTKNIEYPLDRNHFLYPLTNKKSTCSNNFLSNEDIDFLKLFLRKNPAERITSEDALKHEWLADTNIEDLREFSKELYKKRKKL
Chain of L-lactate dehydrogenase (Plasmodium falciparum (isolate CDC / Honduras)) (Q27743 whole entry, looked up): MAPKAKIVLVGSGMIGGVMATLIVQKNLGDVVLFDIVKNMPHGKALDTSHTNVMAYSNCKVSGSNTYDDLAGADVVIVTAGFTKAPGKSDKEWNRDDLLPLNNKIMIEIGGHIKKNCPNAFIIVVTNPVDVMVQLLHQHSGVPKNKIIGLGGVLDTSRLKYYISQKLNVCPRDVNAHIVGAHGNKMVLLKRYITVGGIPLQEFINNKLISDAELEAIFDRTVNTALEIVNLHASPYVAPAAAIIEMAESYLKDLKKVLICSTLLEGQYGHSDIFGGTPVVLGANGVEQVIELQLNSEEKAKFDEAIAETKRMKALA
Chain of Plasmodium falciparum protein kinase 6 (PK6, PF3D7_1337100) (Q8IDW1 1-305): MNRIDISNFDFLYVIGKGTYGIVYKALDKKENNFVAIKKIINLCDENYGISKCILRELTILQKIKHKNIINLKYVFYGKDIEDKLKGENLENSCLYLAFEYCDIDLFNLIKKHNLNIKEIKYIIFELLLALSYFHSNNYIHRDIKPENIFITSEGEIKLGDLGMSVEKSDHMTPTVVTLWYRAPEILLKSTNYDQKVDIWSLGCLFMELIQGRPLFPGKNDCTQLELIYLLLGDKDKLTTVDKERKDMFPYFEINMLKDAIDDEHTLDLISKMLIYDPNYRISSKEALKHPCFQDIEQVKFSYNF
Chain of Calcium-dependent protein kinase 1 (Plasmodium falciparum (isolate 3D7)) (P62344 whole entry, looked up): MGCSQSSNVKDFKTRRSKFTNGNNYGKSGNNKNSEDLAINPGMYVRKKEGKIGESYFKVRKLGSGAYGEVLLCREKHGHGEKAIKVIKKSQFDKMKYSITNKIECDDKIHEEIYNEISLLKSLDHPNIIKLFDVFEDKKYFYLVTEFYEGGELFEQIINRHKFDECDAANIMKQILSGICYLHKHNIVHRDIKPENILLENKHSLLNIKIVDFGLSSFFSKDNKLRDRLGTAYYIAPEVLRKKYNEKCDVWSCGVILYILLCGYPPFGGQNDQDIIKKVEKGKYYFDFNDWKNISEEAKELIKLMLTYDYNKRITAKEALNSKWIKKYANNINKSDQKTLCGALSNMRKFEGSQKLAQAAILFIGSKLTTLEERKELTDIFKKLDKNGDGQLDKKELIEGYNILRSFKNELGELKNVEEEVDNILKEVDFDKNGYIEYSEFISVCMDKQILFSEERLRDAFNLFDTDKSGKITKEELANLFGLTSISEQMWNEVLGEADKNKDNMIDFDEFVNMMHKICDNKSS

With `O=C(C=Cc1ccc(F)c(Br)c1)N1CCC(CN2CCC(c3c[nH]c4ccccc34)CC2)CC1`, the growth inhibition in experiment [1] is 9% (inactive); in experiment [4], 100% (active). Besides, the results for the inhibition in experiment [2] and in experiment [3] were 39% (inactive) and -3% (inactive), respectively. In addition, the outcome in experiment [5], in experiment [6], in experiment [7] and in experiment [8] was inactive.
Regarding `CN(C)c1cccc(CCNCCc2c[nH]c3ccc(Cl)cc23)c1`, the figures for the growth inhibition in experiment [1] and in experiment [4] were 75% (active) and 94% (active), respectively. Moreover, the values for the inhibition in experiment [2] and in experiment [3] were 19% (inactive) and -6% (inactive), respectively. Besides, the result in experiment [5], in experiment [6], in experiment [7] and in experiment [8] was inactive.
`Cc1[nH]c2cc(Cl)ccc2c1C1=CCN(CCCCC2(C)C(=O)Nc3c(F)cccc32)CC1` (configuration not stated): the growth inhibition in experiment [1] is 74% (active); in experiment [4], 90% (active). For the same molecule, the inhibition in experiment [2] was 14% (inactive); in experiment [3] it was 3% (inactive). The outcome in experiment [5], in experiment [6], in experiment [7] and in experiment [8] was inactive.
For the molecule `Oc1ccc(CN2CCN(CCOC(c3ccccc3)c3ccccc3)CC2)cc1Cl`, the growth inhibition in experiment [1] is 77% (active); in experiment [4], 98% (active). In addition, the inhibition was 7% (inactive) in experiment [2] and 1% (inactive) in experiment [3]. For the same molecule, the outcome in experiment [5], in experiment [6], in experiment [7] and in experiment [8] was inactive.
For the molecule `CC(=O)N(Cc1ccccc1-c1ccc(CNCCc2ccccc2)cc1)C1CCN(Cc2ccccc2)CC1`, the growth inhibition in experiment [1] is 85% (active); in experiment [4], 101% (active). Also, the inhibition in experiment [2] was 24% (inactive); in experiment [3], 3% (inactive). The outcome in experiment [5], in experiment [6], in experiment [7] and in experiment [8] was inactive.
Regarding `COCC(=O)N(Cc1ccccc1-c1ccc(CNCCc2ccccc2)cc1)C1CCN(Cc2ccccc2)CC1`, the growth inhibition in experiment [1] was 86% (active); in experiment [4] it was 94% (active). Moreover, the inhibition is 39% (inactive) in experiment [2] and 1% (inactive) in experiment [3]. For the same molecule, the outcome in experiment [5], in experiment [6], in experiment [7] and in experiment [8] was inactive.
Regarding `CC(Cc1ccc(NC(=O)[C@@H](C)NCCc2cccc(Cl)c2)cc1)NCCc1cccc(Cl)c1` (some centres not stated), the growth inhibition is 54% (active) in experiment [1] and 99% (active) in experiment [4]. The values for the inhibition in experiment [2] and in experiment [3] were 99% (active) and -1% (inactive), respectively. Also, the outcome in experiment [5], in experiment [6], in experiment [7] and in experiment [8] was inactive.
As to `CCOC(C(=O)OCC1CCCN1C)(c1ccccc1)c1ccccc1` (configuration not stated), the growth inhibition in experiment [1] was 3% (inactive); in experiment [4] it was 97% (active). Moreover, the inhibition in experiment [2] was 13% (inactive); in experiment [3] it was 6% (inactive). The result in experiment [5], in experiment [6], in experiment [7] and in experiment [8] was inactive.
As to `CN(C)CCC(=O)c1ccccc1`, the growth inhibition is 5% (inactive) in experiment [1] and 100% (active) in experiment [4]. Moreover, the inhibition is 11% (inactive) in experiment [2] and -6% (inactive) in experiment [3]. In addition, the outcome in experiment [5], in experiment [6], in experiment [7] and in experiment [8] was inactive.
Regarding `COc1cccc(CC(C)NCC(O)c2cccc(Cl)c2)c1` (configuration not stated), the results for the growth inhibition in experiment [1] and in experiment [4] were 76% (active) and 85% (active), respectively. In addition, the inhibition in experiment [2] is 7% (inactive); in experiment [3] it was -1% (inactive). Further, the result in experiment [5], in experiment [6], in experiment [7] and in experiment [8] was inactive.
Take `Cc1c(C)c2c(c(C)c1O)CC[C@](C)(C(=O)NC1CCC(CN3CCC(c4c[nH]c5ccccc45)CC3)CC1)O2` (some centres not stated): the growth inhibition was 98% (active) and 48% (inactive) in experiment [1]; 96% (active) and 85% (active) in experiment [4]. For the same molecule, the inhibition is 24% (inactive) and 27% (inactive) in experiment [2]; -2% (inactive) and 1% (inactive) in experiment [3]. Besides, the outcome in experiment [5], in experiment [6], in experiment [7] and in experiment [8] was inactive.
`CC[C@H]1CN2CC[C@H]1C[C@H]2[C@H](O)c1cc(-c2cccc(Cl)c2)nc2ccc(OC)cc12`: the growth inhibition is 99% (active) in experiment [1] and 98% (active) in experiment [4]. The inhibition was 16% (inactive) in experiment [2] and 6% (inactive) in experiment [3]. Besides, the result in experiment [5], in experiment [6], in experiment [7] and in experiment [8] was inactive.
Turning to `O=C(/C=C/c1ccsc1)NC1CCC(CN2CCC(c3c[nH]c4ccccc34)CC2)CC1` (configuration not stated), the results for the growth inhibition in experiment [1] and in experiment [4] were 20% (inactive) and 82% (active), respectively. The inhibition in experiment [2] is 29% (inactive); in experiment [3], -1% (inactive). In addition, the result in experiment [5], in experiment [6], in experiment [7] and in experiment [8] was inactive.
As for `CC[C@H]1CN2CC[C@@H]1C[C@H]2[C@H](O)c1cc(N2CCCC(C)(C)C2)nc2ccc(OC)cc12`, the growth inhibition in experiment [1] was 72% (active); in experiment [4] it was 101% (active). In addition, the results for the inhibition in experiment [2] and in experiment [3] were 25% (inactive) and 3% (inactive), respectively. Moreover, the result in experiment [5], in experiment [6], in experiment [7] and in experiment [8] was inactive.
On to `Cc1nc(C)c(-c2ccc(Oc3ccc(OC(F)(F)F)cc3)cc2)c(OC(=O)N(CCNC(C)C)C(C)C)c1Br`, for which the growth inhibition in experiment [1] was 97% (active); in experiment [4] it was 98% (active). The inhibition in experiment [2] is 35% (inactive); in experiment [3] it was -2% (inactive). The result in experiment [5], in experiment [6], in experiment [7] and in experiment [8] was inactive.
As to `Fc1ccc(N(c2nc(-c3cc(F)cc(C(F)(F)F)c3)cs2)C2CCNCC2)cc1`, the growth inhibition in experiment [1] was 10% (inactive); in experiment [4], 95% (active). In addition, the inhibition in experiment [2] is 35% (inactive); in experiment [3], -3% (inactive). For the same molecule, the outcome in experiment [5], in experiment [6], in experiment [7] and in experiment [8] was inactive.
In the case of `CC(Cc1ccc(OCCOc2ccccc2)cc1)NCC(O)c1cccc(Cl)c1` (configuration not stated), the growth inhibition in experiment [1] and in experiment [4] was 99% (active) in each case. The inhibition in experiment [2] was 12% (inactive); in experiment [3], 1% (inactive). The result in experiment [5], in experiment [6], in experiment [7] and in experiment [8] was inactive.
Turning to `CC[C@H]1CN2CC[C@H]1C[C@H]2[C@H](O)c1cc(-c2ccccc2C(F)(F)F)nc2ccc(OC)cc12`, the values for the growth inhibition in experiment [1] and in experiment [4] were 99% (active) and 98% (active), respectively. For the same molecule, the values for the inhibition in experiment [2] and in experiment [3] were -4% (inactive) and -5% (inactive), respectively. Further, the outcome in experiment [5], in experiment [6], in experiment [7] and in experiment [8] was inactive.
On to `CC(Cc1ccc(CSC(C)C)cc1)NCC(O)c1cccc(Cl)c1` (configuration not stated), for which the growth inhibition in experiment [1] and in experiment [4] was 98% (active) throughout. For the same molecule, the figures for the inhibition in experiment [2] and in experiment [3] were 11% (inactive) and -8% (inactive), respectively. The outcome in experiment [5], in experiment [6], in experiment [7] and in experiment [8] was inactive.

In general, inhibition refers to the relative decrease from the control value, in per cent.
